Data as given in PubChem BioAssay.
The source made the active and inactive calls. How the calls were made is not given here.

Target: Pantothenate synthetase (Mycobacterium tuberculosis (strain ATCC 25618 / H37Rv)) (UniProt P9WIL5)
Assay: Coupled enzyme confirmation of inhibitors against recombinant Mtb PanC (AID 375);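 further: 0% = full reaction with vehicle and 100% = no enzyme background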
Settings: coupled enzyme assay; at 10 µM, active compounds read high

Sequence of Pantothenate synthetase (Mycobacterium tuberculosis (strain ATCC 25618 / H37Rv)) (P9WIL5 whole entry, looked up): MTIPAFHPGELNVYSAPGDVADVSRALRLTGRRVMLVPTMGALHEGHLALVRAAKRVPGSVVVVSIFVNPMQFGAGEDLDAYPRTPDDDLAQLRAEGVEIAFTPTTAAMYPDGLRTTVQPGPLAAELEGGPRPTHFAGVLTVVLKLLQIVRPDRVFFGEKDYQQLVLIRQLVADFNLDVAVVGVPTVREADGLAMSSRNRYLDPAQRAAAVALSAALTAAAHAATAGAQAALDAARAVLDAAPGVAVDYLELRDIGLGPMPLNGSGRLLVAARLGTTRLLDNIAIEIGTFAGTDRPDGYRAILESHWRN

With Cc1ccc2c(c1)c1c(n2CC(O)Cn2c(C)nc3ccccc32)/C(=N\O)CCC1 (configuration not stated) as the compound, how does the inhibition read?
Its inhibition is 5% (inactive).

COc1cc(C2N3CC4(C)CN2CC(C)(C3)C4)ccc1O (configuration not stated) was tested. Which inhibition did it give?
Its inhibition is 0% (inactive).

For CCOC(=O)c1c(C)oc2ccc(NS(=O)(=O)c3ccc4c5c(cccc35)C(=O)N4)cc12, which inhibition is on record?
Its inhibition is 3% (inactive).

How did the inhibition turn out when COc1cccc(C(=O)Nc2cccc(C(=O)N3CCOCC3)c2)c1 was run?
The inhibition was 2% (inactive).

How did the inhibition turn out when O=C(C1CCC(N2C(=O)C3CC=CCC3C2=O)CC1)N1CCCCC1 (configuration not stated) was run?
The inhibition was 1% (inactive).

CC(C)(C)c1ccc(O)c(N)c1 was tested. Which inhibition did it give?
The inhibition was 2% (inactive).

Which inhibition does the source give for FC(F)Sc1nnc(-c2cccs2)n1-c1ccccc1 here?
Its inhibition is 0% (inactive).

For Cc1ccc(NC(=O)c2ccco2)cc1NC(=O)CSc1nnc(-c2cccs2)n1C, which inhibition is on record?
Its inhibition is 3% (inactive).

How did the inhibition turn out when COC(=O)CNc1nc(C2CC2)nc2c1nnn2Cc1ccccc1Cl was run?
The inhibition was 6% (inactive).

With O=C(c1ccco1)N1CCN(S(=O)(=O)c2ccc(Oc3ccccc3)cc2)CC1 as the compound, how does the inhibition read?
The inhibition was 0% (inactive).

For COC(=O)C1CCN(C(=O)CSc2nnc(-c3ccncc3)o2)CC1, which inhibition is on record?
The inhibition was 0% (inactive).

Nc1nc2sc3c(c2c(=O)s1)CCCC3 was tested. Which inhibition did it give?
The inhibition was 0% (inactive).

With Cn1c(C(=O)OC(C(=O)NC2CCCC2)c2cccnc2)cc2sccc21 (configuration not stated) as the compound, how does the inhibition read?
Its inhibition is 0% (inactive).

Which inhibition does the source give for COc1cccc(C(=O)CSc2nnc(COc3cccc4cccnc34)o2)c1 here?
The inhibition was 0% (inactive).

c1cc(CNc2ccc3c(c2)OCO3)ccn1 was tested. Which inhibition did it give?
Its inhibition is 0% (inactive).

With CCCCOC(=O)CN1C(=O)c2ccc(C(=O)OCCCC)cc2C1=O as the compound, how does the inhibition read?
Its inhibition is 0% (inactive).

With Cc1oc(-c2ccccc2F)nc1CS(=O)(=O)CC(=O)NCCCN1CCc2ccccc2C1 as the compound, how does the inhibition read?
Its inhibition is 0% (inactive).

COC(=O)c1nc2n(n1)C(c1ccc(OC)c(OC)c1)C(C(=O)OC1CCCCC1)=C(C)N2 (configuration not stated) was tested. Which inhibition did it give?
Its inhibition is 0% (inactive).

For COc1cc2c(cc1NC(=O)COC(=O)Cn1cnc3ccccc31)oc1ccccc12, which inhibition is on record?
Its inhibition is 0% (inactive).

With CCOc1ccc(-c2nnc(N)s2)cc1 as the compound, how does the inhibition read?
The inhibition was 0% (inactive).

How did the inhibition turn out when O=C(O)C1CCCN1C(=O)Nc1ccc(F)cc1 (configuration not stated) was run?
The inhibition was 2% (inactive).

Which inhibition does the source give for CCCc1c(O)nc(SCC(=O)NCCc2ccc(OC)c(OC)c2)[nH]c1=O here?
The inhibition was 0% (inactive).
